GPR151 ag: activators of human GPR151 | PathHunter beta-arrestin GPR151 cells, luminescence | activation, % at 11.2 µM | Q8TDV0 | 650,000 compounds, 1% hits | AID 1508602; in the data active = activation above about 4.9%;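 note: 0% = median of compound wells and 100% = cells with positive control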
Target sequence (Q8TDV0 whole entry, looked up): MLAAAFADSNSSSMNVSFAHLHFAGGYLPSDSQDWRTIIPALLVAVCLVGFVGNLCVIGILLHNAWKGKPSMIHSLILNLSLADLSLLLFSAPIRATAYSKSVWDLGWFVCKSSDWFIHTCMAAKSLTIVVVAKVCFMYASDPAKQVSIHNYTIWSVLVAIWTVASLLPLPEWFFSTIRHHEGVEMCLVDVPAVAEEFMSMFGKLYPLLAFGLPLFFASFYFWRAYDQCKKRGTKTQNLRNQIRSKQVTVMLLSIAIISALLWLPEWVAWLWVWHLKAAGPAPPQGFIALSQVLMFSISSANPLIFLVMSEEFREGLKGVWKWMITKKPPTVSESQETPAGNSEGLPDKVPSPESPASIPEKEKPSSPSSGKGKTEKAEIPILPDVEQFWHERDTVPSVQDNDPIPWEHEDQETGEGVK
MITF primary: blocks human microphthalmia-associated transcription factor | AlphaScreen MITF homodimerization, bead proximity signal | O75030 | 650,000 compounds, 0.91% hits | inhibition, % at 2.6 µM; in the data active = inhibition above about 50%;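 note: 0% = vehicle wells with protein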
TEAD-YAP block: TEAD-YAP interaction inhibition; 640,000 compounds, 1.4% hits; HEK-TIYL cells, TEAD-Gal4/YAP UAS-luciferase luminescence; inhibition, % at 9.12 µM; in the data active = inhibition above about 32%;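 note: 0% = median of test compound wells and 100% = reference inhibitor wells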
FBW7 act: human FBW7 E3 ligase activation, primary screen; Q969H0; normalized activity (activation), % at 26.1 µM; 650,000 compounds, 0.13% hits; AlphaScreen FBW7–phospho-cyclin E peptide binding, activator screen; in the data active = normalized activity above about 1.9%;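 note: purified mutant Fbw7 with reduced substrate affinity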
MITF confirm: human MITF inhibition, confirmation; shares compounds with MITF primary; AlphaScreen MITF homodimerization, biotin/His-MITF beads; 4,700 compounds, 16% hits; inhibition, % at 2.6 µM; AID 1259372;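 active = inhibition above a cutoff derived from the DMSO control wells, cut at about 28% in these data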;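 note: 0% = MITF dimer wells with DMSO only; inhibitors lower the bead chemiluminescence by keeping MITF from dimerizing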
AS interf DR: counter-screen: compounds optically interfering with AlphaScreen. AID 1259373. IC50, µM. 480 compounds, 6% hits. shares compounds with MITF primary. AlphaScreen optical interference counterscreen, cell-free; call rule not given here
AlphaScreen intf2: counter-screen: compounds optically interfering with AlphaScreen | shares compounds with MITF primary | inhibition, % at 2.6 µM | AID 1259376 | 4,700 compounds, 7.6% hits | LysRS AlphaScreen counterscreen, signal interference, triplicate;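 active = inhibition above a cutoff derived from the DMSO control wells, cut at about 30% in these data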
The depositor's hits bear a star; . = no result shown. Compounds with a hit are over-represented: about 3.4% of the library has one in this group of screens.

SMILES	GPR151 ag	MITF primary	TEAD-YAP block	FBW7 act	MITF confirm	AlphaScreen intf2	others
c1ccc(Oc2cccc(CN3CCN(Cc4ccccn4)CC3)c2)cc1	-1	75*	2	0	-5	5
CCOC(=O)N1CCN(CC(=O)N2c3ccccc3Sc3ccccc32)CC1	-1	53*	-10	0	12	3
O=C(Nc1cccc(F)c1)c1ccc(Cl)c([N+](=O)[O-])c1	2	2	13	0	.	.
CC1CN(CCOc2ccc3ccccc3c2)CC(C)O1 (stereo unspecified)	-1	30	-11	0	.	.
O=S(=O)(Nc1ccc2c(c1)OCO2)c1c(F)cc(F)cc1Br	2	-6	-36	0	.	.
C=CCn1c(SCC(=O)NCc2ccc3c(c2)OCO3)nc2scc(-c3ccccc3)c2c1=O	-1	57*	2	0	12	9
COc1cc(OC)c(OC)cc1CN1CCN(Cc2cc(OC)c(OC)cc2[N+](=O)[O-])CC1	0	62*	2	0	5	15
NC(=O)c1oc2ccccc2c1NC(=O)c1ccc(Cl)cc1	0	6	4	0	.	.
Oc1ccc(-c2cn3ccccc3n2)cc1O	-5	9	-31	0	.	.
O=C(O)CNC(=O)CC1S/C(=N/N=C/c2ccccc2O)NC1=O (stereo unspecified)	4	5	2	0	.	.
O=C(C(c1ccccc1)c1ccccc1)N1CCN(Cc2ccc(F)cc2)CC1	-2	62*	6	0	9	23
NC(=O)c1c(NC(=O)/C=C/c2ccccc2)sc2c1CCC2	2	3	-80	0	.	.
COc1cc(Nc2nc(SCC(=O)NCC3CCCO3)nc3ccccc23)cc(OC)c1 (stereo unspecified)	0	60*	5	0	-12	-8
O=C(Nc1ccccc1)c1cccc(Br)c1	1	14	-25	0	.	.
COCCNC(=O)COC(=O)c1cc(-c2ccco2)nc2ccccc12	1	72*	2	0	69*	-9	AS interf DR=>6.6
CC(=O)Oc1cc(-c2coc3cc(OC(C)=O)c(OC(C)=O)c(OC(C)=O)c3c2=O)cc(OC(C)=O)c1OC(C)=O	-2	73*	8	0	3	-6
COC1(OC)N=C(N)C2(C#N)C(c3cccc(C)c3)C12C#N (stereo unspecified)	0	52*	2	0	8	-2
CCOc1cc(CN2CCN(Cc3ccncc3)CC2)ccc1OC	1	73*	-3	0	7	14
CC1(C)C(=O)NCCN1C(=O)C1CCN(S(=O)(=O)c2ccc(F)cc2)CC1	-1	68*	0	0	-8	-5
COc1ccc(-c2cnc3ccc(NC4CCOCC4)nn23)cn1	0	11	9	0	.	.
Cc1ccccc1NC(=O)CC(C)S(=O)(=O)c1cc2c(cc1C)NC(=O)CO2 (stereo unspecified)	2	8	-7	0	.	.
CCCCCCOc1ccc(C(=O)Nc2nc3ccccc3s2)cc1	0	9	7	0	.	.
FC(F)(F)c1ccccc1CN1CCN(Cc2ccccn2)CC1	3	78*	2	0	-9	4
C=CCc1cc(C)ccc1OCCCCN1CCOCC1	-2	56*	3	0	15	19
ClC1(Cl)CC1CNc1ncnc2sc3c(c12)CCC3 (stereo unspecified)	1	60*	0	0	10	14
SMILES	GPR151 ag	MITF primary	TEAD-YAP block	FBW7 act	MITF confirm	AlphaScreen intf2	others
COc1cccc(CN2CCN(Cc3ccc(OC)c(OC)c3OC)CC2)c1OC	0	77*	-2	0	11	14
COc1cccc(CN2CCN(Cc3cccnc3)CC2)c1	-1	79*	-4	0	-11	0
Cc1ccc(/C=C/C(=O)OC(C)C(=O)NC(=O)NC2CCCCC2)o1 (stereo unspecified)	2	-4	-12	0	.	.
c1ccc(N2CCN(C3CCN(Cc4ccccn4)CC3)CC2)cc1	1	54*	-3	0	4	7
Cn1nc2c(c1NC(=O)CCc1ccccc1)CCC2	0	-2	14	0	.	.
C/C(=N/NC(=O)C(F)(F)F)c1ccc(O)cc1	0	10	1	0	.	.
O=c1[nH]cc(S(=O)(=O)N(Cc2ccccc2)Cc2ccccc2)c(=O)[nH]1	1	-4	-7	0	.	.
CC1=NC(=S)C2C(=O)O/C(=C/c3ccc(-c4cccc([N+](=O)[O-])c4)o3)C2=C1 (stereo unspecified)	-1	53*	-5	0	34*	24
COc1ccc(/C=N/Nc2nnc3c(n2)[nH]c2ccc(Br)cc23)c(O)c1	0	-3	-6	0	.	.

Screening results from PubChem.
